Results reported in PubChem BioAssay (NCATS).
Results filed as inconclusive are left out. The source made the active and inactive calls. Unless noted, calls come from the whole dose curve; as a rule, active = well fitted curve in either direction with a large enough effect (not every such curve was filed as active); inconclusive = small, poorly fitted or top-dose-only effect, or another doubt; inactive = flat fitted curve, though single readings scatter.

Columns and labels:
[1] = molecular target: Lysosomal acid glucosylceramidase (Homo sapiens) (UniProt P04062); assay: Glucocerebrosidase-p2 (AID 348; in the data active = potency below about 10 µM; note: potency is the fitted concentration of half-maximal effect); details: purified GBA, blue fluorogenic substrate, 40 min
In short: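 Compounds titrated from 0.6 nM upwards against 0.2 nM enzyme in pH 5.9 citric acid/KH2PO4, taurocholate, tween-20; blue fluorogenic substrate 80 uM, 40 min room temperature, stopped and read Ex 365/Em 440 for AC50.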

[2] = AP1 Signaling Pathway (AID 357); details: ME-180 AP-1-bla reporter, EGF-induced, beta-lactamase ratio, 5 h; at 7.69 µM (top of the series) unless noted;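 note: ME-180 reporter cells stimulated with EGF at its EC50 level; % is set by controls: 0 for no effect and ±100 for the full control effect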
In short: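 Modulation of EGF-driven AP-1 transcription was assessed with a beta-lactamase reporter in ME-180 cells. Compound and EC50 EGF were co-incubated 5 hours at 37 °C before 2.5-hour CCF4 loading at room temperature and dual-emission reading.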

[3] = NFAT Signaling Pathway (AID 444); details: Jurkat NFAT-bla M1, carbachol, beta-lactamase ratio, 5 h; at 7.69 µM (top of the series) unless noted;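 note: carbachol stimulus at about its EC50 of 1 µM final; % is set by controls: 0 for no effect and ±100 for the full control effect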
In short: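 Jurkat cells with NFAT-driven β-lactamase reporter and co-expressed M1 receptor, stimulated with carbachol (final 1 uM, ~EC50), compound titration, 5 h at 37 °C. CCF4 loaded 1 h at RT; 460/530 nm ratio gave %activity and AC50.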

[4] = Stat Signaling Pathway (AID 446); details: ME-180 SIE beta-lactamase reporter, IL-6 stimulated, 5 h; at 7.69 µM (top of the series) unless noted;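 note: ME-180 cervical cancer cells given 40 pM IL-6 alongside compound; SIE-controlled beta-lactamase reporter measured as 460/530 nm FRET emission ratio; % is set by controls: 0 for no effect and ±100 for the full control effect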
In short: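 Reporter line: ME-180 cervical carcinoma, SIE-beta-lactamase. Treatment: compound with 40 pM IL-6, 5 hrs, 37 C, in low-serum OPTI-MEM with 10 mM HEPES pH 7.3. Detection: 460/530 nm fluorescence.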

[5] = molecular target: Glucocorticoid receptor (Homo sapiens) (UniProt P04150); assay: GR-GFP Redistribution (AID 450;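 active = compounds whose dose series gives a full or clear partial fitted curve of increased nuclear translocation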; note: potency is the fitted concentration of half-maximal effect); details: U2OS GR-GFP nuclear translocation, laser cytometry, 2 h
[6] = molecular target: Glucocorticoid receptor (Homo sapiens) (UniProt P04150); assay: GR-EFC Redistribution (AID 451; calls by dose curve; note: potency is the fitted concentration of half-maximal effect); details: CHO-K1 GR-EFC translocation, beta-gal luminescence, 2 h
In short: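 CHO-K1 cells expressing nuclear EA and GR-ED fragments of b-gal; compounds titrated up to 46 uM final, 2 h at 37 C. GR nuclear translocation read as complemented b-gal luminescence after 1 h RT detection.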

[7] = molecular target: Mitogen-activated protein kinase 10 (Mus musculus) (UniProt Q61831); assay: JNK3 AlphaScreen Assay (AID 530); details: JNK3 lysate, c-Jun phosphorylation; series mostly up to 57.1 µM;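 note: kinase came from lysate of stimulated human HepG2 cells; signal reports phosphorylation of biotinylated GST-cJun 1-79 at Ser73 with 10 µM ATP; % is set by controls: 0 for no effect and ±100 for the full control effect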
In short: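 qHTS format: compounds tested as titrations against IL-1beta/TNF-alpha-activated HepG2 lysate JNK3 with biotin-GST-cJun substrate and 10 uM ATP at room temperature. Loss of anti-phospho-cJun AlphaScreen signal indicates inhibition.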

[8] = molecular target: 3',5'-cyclic-AMP phosphodiesterase 4B (Homo sapiens) (UniProt Q07343); assay: qHTS Assay for Inhibitors of PDE-IV (AID 607; active = well fitted activation curve with a large enough effect in the main read-out, with a control signal flat, not every such curve was filed as active; note: % of control where 0% means no effect); details: HEK293 ACTOne CNG channel cells, membrane potential fluorescence; series mostly up to 22.9 µM
In short: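 Cell-based read-out of cAMP via a modified cyclic nucleotide-gated channel and membrane potential dye (535/590 nm) in HEK293 cells expressing PDE4 endogenously. Compounds tested up to 22.9 uM final; 100 uM RO 20-1724 reference.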

[9] = molecular target: Cytochrome P450 3A4 (Homo sapiens) (UniProt P08684); assay: qHTS Assay for Activators of Cytochrome P450 3A4 (AID 885; active = well fitted curve in the direction sought with a large enough effect; an effect the other way counts as inactive or inconclusive; note: nearly all actives have a fitted effect of over 65% in size); details: recombinant CYP3A4, Luciferin-PPXE luminescence, 60 min; series mostly up to 57.1 µM
In short: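 Signal was normalized against complete inhibition by 57 uM ketoconazole. The reaction used 20nM CYP3A4 with 25uM Luciferin-PPXE, 10-min compound preincubation and a 60-min NADPH-supported step at RT.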

[10] = molecular target: Cytochrome P450 2D6 (Homo sapiens) (UniProt P10635); assay: qHTS Assay for Inhibitors and Substrates of Cytochrome P450 2D6 (AID 891; active = well fitted curve in the direction sought with a large enough effect; an effect the other way counts as inactive or inconclusive; note: potency is the fitted concentration of half-maximal effect; nearly all actives have a fitted effect of over 60% in size); details: recombinant CYP2D6, luciferin-ME EGE luminescence; series mostly up to 11.4 µM
In short: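 Human CYP2D6 (5 nM) with 30 uM Luciferin-ME EGE (at Km) in 100 mM KPO4, compound preincubated 10 min, then NADPH regeneration system for 60 min at room temperature. Luciferin read by luminescence; normalized to 1.43 uM quinidine.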

Glucocorticoid receptor (Homo sapiens), sequence (P04150 whole entry, looked up, the tested form may be a part): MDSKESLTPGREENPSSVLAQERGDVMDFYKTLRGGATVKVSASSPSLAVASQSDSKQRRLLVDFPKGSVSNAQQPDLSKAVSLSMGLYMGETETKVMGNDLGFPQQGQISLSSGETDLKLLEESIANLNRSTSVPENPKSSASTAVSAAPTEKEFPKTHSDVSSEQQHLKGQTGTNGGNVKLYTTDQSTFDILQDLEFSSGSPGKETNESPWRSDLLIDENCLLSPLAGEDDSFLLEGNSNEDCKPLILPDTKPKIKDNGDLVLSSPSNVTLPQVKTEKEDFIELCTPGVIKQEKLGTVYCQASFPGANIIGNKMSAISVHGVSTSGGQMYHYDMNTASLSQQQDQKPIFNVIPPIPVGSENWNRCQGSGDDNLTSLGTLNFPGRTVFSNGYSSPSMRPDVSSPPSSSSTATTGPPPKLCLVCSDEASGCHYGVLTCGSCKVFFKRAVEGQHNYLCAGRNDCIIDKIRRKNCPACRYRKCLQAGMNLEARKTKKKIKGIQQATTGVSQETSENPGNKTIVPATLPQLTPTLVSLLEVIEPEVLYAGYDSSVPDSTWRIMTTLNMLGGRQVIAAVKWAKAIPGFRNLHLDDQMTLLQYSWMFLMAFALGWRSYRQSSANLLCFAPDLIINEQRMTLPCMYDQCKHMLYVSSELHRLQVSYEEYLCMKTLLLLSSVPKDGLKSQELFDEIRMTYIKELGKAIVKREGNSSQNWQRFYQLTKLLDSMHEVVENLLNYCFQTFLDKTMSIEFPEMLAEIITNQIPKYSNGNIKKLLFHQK
3',5'-cyclic-AMP phosphodiesterase 4B (Homo sapiens), sequence (Q07343 whole entry, looked up): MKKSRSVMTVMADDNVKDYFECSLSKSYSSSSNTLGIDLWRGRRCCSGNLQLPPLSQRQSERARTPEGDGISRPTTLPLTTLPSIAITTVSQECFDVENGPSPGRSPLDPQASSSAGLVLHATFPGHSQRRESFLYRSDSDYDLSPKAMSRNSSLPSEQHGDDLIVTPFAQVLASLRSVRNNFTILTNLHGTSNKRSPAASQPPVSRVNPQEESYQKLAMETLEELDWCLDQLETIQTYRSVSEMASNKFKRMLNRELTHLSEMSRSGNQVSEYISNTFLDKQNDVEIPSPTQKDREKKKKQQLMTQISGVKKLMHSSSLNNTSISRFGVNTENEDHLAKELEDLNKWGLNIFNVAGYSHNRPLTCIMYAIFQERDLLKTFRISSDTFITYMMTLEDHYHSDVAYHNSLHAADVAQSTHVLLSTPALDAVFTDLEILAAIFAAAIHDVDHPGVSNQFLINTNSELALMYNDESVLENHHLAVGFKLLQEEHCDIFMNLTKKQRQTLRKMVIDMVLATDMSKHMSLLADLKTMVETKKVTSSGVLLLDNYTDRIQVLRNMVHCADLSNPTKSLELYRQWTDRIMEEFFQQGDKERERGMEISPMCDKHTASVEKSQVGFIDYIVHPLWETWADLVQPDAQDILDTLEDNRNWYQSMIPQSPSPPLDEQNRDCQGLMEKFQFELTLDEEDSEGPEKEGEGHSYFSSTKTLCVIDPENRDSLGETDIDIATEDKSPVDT
Lysosomal acid glucosylceramidase (Homo sapiens), sequence (P04062 whole entry, looked up): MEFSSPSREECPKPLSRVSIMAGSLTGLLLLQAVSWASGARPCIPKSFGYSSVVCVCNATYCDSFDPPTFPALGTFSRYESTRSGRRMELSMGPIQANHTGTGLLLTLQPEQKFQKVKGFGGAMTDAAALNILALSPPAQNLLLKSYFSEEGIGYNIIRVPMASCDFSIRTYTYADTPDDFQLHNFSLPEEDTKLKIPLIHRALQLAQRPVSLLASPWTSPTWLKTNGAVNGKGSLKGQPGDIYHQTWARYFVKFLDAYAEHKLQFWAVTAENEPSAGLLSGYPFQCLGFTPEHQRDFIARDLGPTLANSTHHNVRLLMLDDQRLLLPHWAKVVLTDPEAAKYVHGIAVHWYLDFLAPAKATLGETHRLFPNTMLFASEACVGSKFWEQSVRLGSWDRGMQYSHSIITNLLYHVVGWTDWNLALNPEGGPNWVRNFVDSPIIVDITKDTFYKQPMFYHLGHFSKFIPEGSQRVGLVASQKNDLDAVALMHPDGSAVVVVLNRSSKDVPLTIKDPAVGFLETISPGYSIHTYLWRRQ
Cytochrome P450 2D6 (Homo sapiens), sequence (P10635 whole entry, looked up): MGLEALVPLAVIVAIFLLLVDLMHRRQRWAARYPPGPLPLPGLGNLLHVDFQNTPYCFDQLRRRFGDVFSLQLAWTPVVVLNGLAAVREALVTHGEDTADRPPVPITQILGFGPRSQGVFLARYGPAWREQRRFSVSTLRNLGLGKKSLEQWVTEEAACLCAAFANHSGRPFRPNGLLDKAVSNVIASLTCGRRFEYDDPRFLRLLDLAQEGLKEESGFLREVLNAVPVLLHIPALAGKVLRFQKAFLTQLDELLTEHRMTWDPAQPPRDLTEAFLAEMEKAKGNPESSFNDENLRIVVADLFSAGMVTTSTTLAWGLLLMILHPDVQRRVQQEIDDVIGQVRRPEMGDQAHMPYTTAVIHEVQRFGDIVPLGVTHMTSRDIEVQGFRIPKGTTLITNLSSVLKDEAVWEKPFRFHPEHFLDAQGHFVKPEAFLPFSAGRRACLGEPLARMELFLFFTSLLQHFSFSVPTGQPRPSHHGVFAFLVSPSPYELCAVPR
Cytochrome P450 3A4 (Homo sapiens), sequence (P08684 whole entry, looked up): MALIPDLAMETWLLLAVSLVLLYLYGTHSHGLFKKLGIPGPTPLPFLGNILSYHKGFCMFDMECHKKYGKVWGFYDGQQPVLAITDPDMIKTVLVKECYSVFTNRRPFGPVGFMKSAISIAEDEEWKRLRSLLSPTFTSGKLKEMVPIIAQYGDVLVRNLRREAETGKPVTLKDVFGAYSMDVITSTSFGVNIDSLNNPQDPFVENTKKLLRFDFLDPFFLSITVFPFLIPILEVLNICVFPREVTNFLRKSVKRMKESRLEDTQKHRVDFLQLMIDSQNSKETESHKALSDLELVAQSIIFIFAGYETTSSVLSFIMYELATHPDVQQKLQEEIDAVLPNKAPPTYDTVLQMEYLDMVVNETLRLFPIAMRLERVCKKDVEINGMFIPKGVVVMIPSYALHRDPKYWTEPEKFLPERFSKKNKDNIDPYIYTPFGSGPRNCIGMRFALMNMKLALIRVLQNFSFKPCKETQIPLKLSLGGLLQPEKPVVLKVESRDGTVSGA

C[C@@](Br)(C(=O)O)[C@H](Br)C(=O)O
inactive: Potency [1] > 11.4 µM | activity change, negative = inhibition [2] 3.08% | activity change, negative = inhibition [3] 17.1% | activity, negative = inhibition [4] 8.31% | Potency [5] > 46 µM | Potency [6] > 9.22 µM | activity change, negative = inhibition [7] 1.39% [at 11.4 µM] | outcome [8]

CCNC(C)(C)[C@@H](SS)c1ccc(Br)cc1
inactive: Potency [1] > 11.4 µM | activity change, negative = inhibition [2] 5.96% | activity change, negative = inhibition [3] 11.8% | activity, negative = inhibition [4] -1.19% | Potency [5] > 46 µM | Potency [6] > 9.22 µM | activity change, negative = inhibition [7] -0.59% [at 11.4 µM] | outcome [8] | activity change, positive = activation [9] -31.2% [at 11.4 µM]
active: Potency [10] 2 µM

O.O.[NH-]C1(C(=O)O)CCCC1.[NH-]C1(C(=O)O)CCCC1.[Ni+2]
inactive: Potency [1] > 11.4 µM | activity change, negative = inhibition [2] 8.54% | activity change, negative = inhibition [3] -0.81% | activity, negative = inhibition [4] -5.65% | Potency [5] > 46 µM | Potency [6] > 9.22 µM | activity change, negative = inhibition [7] -2.59% [at 11.4 µM] | outcome [8]

C[C@]12CN(CC[N+](C)(C)C)C[C@]1(C)[C@@H]1CC[C@@H]2O1
inactive: activity change, negative = inhibition [2] 12.6% | activity change, negative = inhibition [3] 10.2% | activity, negative = inhibition [4] -6.86% | Potency [5] > 46 µM | Potency [6] > 9.22 µM | activity change, negative = inhibition [7] -2.5% [at 11.4 µM] | outcome [8]
active: Potency [1] 6.39 µM

COc1ccc(C[C@@H](N)c2ccc(OC)cc2)cc1
inactive: Potency [1] > 11.4 µM | activity change, negative = inhibition [2] -1.85% | activity change, negative = inhibition [3] 3.98% | activity, negative = inhibition [4] -0.344% | Potency [5] > 46 µM | Potency [6] > 9.22 µM | activity change, negative = inhibition [7] 3.37% [at 11.4 µM] | outcome [8]
active: Potency [10] 0.631 µM

CCCOC(=O)[C@@H]1[C@@H](C(=O)O)[C@H]2CC[C@@H]1O2
inactive: Potency [1] > 11.4 µM | activity change, negative = inhibition [2] 5.41% | activity change, negative = inhibition [3] -0.63% | activity, negative = inhibition [4] 8.61% | Potency [5] > 46 µM | Potency [6] > 9.22 µM | activity change, negative = inhibition [7] 6.67% [at 11.4 µM] | outcome [8]

O=C(O)C(Oc1nc(=S)[nH]c(=S)[nH]1)(c1ccc(Cl)cc1)c1ccc(Cl)cc1
inactive: Potency [1] > 11.4 µM | activity change, negative = inhibition [2] 17% | activity change, negative = inhibition [3] 0.65% | activity, negative = inhibition [4] 3.94% | Potency [5] > 46 µM | Potency [6] > 9.22 µM | activity change, negative = inhibition [7] 5.45% [at 11.4 µM] | outcome [8]

O=C(O)CNC(=O)c1ccc([As](=O)(O)O)cc1
inactive: Potency [1] > 11.4 µM | activity change, negative = inhibition [2] 9.68% | activity change, negative = inhibition [3] 7.56% | activity, negative = inhibition [4] 12.9% | Potency [5] > 46 µM | Potency [6] > 9.22 µM | activity change, negative = inhibition [7] 36.2% [at 11.4 µM] | outcome [8]

c1nc(N2CC2)c2cnn([C@@H]3CCCCO3)c2n1
inactive: Potency [1] > 11.4 µM | activity change, negative = inhibition [2] 5.4% | activity change, negative = inhibition [3] 7.32% | activity, negative = inhibition [4] -5.16% | Potency [5] > 46 µM | Potency [6] > 9.22 µM | activity change, negative = inhibition [7] 0.68% [at 11.4 µM] | outcome [8]
